# Measured values from PubChem BioAssay (NCATS).
# Several values for one entry are separate records, joined by “and”; a condition that tells them apart may be missing. Equal entries are not always repeated. Records with an inconclusive call do not appear. A call without a number means that no potency is given here. A number with no mark means an inactive call. Activity calls are given as the source filed them. Unless noted, calls follow the shape of the full dose curve. Numbered stars: 1 amine (or outer) side, 2 acyl side, 3 side chain; on linkers, the order of the positions; unused ones are H or OH. Bridge positions count the residues as written; N and C are the ends. Square brackets hold non-standard residues; d marks the D form. Peptide text beside a SMILES is read from it. * marks the point of attachment. ξ: configuration not given here. pTerphenylCO(4''-OnC5H11) = CCCCCOc1ccc(-c2ccc(-c3ccc(C(=O)*)cc3)cc2)cc1; ξOrn(4,5-diOH) = O=C(C(CC(O)C(O)N[*:3])N[*:1])[*:2]; ξhTyr(βξ-OH,γξ-OH) = NC(C(=O)O)C(O)C(O)c1ccc(O)cc1; ξPro(3ξ-OH,4ξ-Me) = CC1CNC(C(=O)O)C1O; Hyp = O=C(O)[CH]1C[CH](O)CN1
# What was measured:
# [1] = MultiTox-Fluor Cytotoxicity Assay - LYMP1-002 - Dead Cells (AID 960; active = well fitted curve in the direction sought with a large enough effect; an effect the other way counts as inactive or inconclusive; also: potency is read from the fitted curve at half-maximal effect; nearly all actives have a fitted effect of over 60% in size)
# Procedure, shortened: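 Readout: fluorescence at 485/520 from cell-impermeant bis-AAF-R110 cleaved by proteases leaking from damaged cells. LYMP1-002 lymphoblastoid line, 16 hr compound treatment at 37 C, concentration-response in qHTS format; Hill-equation AC50 values.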
# [2] = target: Bile acid receptor (Homo sapiens) (UniProt Q96RI1); experiment: qHTS assay for small molecule agonists of farnesoid X receptor signaling (AID 588527); settings: HEK293T FXR-UAS-bla, beta-lactamase ratio, 16 h; stronger effect = higher value; also: series mostly up to about 77 µM
# Bile acid receptor (Homo sapiens), sequence (Q96RI1 whole entry, looked up): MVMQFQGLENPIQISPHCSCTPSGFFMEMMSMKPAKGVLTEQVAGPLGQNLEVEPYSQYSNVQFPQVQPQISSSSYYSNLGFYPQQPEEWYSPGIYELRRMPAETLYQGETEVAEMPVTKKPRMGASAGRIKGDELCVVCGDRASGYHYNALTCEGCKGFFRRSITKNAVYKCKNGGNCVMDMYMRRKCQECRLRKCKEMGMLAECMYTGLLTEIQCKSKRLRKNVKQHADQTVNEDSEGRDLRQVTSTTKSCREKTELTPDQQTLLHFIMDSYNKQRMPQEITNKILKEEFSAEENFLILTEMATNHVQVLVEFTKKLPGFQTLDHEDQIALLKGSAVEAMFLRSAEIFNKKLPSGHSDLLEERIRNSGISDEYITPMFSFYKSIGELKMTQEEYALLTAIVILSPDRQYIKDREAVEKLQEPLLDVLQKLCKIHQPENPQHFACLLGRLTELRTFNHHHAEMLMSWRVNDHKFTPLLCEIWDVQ
# Procedure, shortened: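 FXR-UAS-bla HEK293T cells (10% dialyzed FBS) preincubated 5-7 h at 37 C, then compounds at up to 92 uM for 16 h at 37 C. CCF4 beta-lactamase read-out after 2 h RT. Normalized to chenodeoxycholic acid (100 uM) and DMSO; Hill fit gave EC50 and efficacy.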
# [3] = target: Peroxisome proliferator-activated receptor delta (Homo sapiens) (UniProt Q03181); experiment: qHTS assay for small molecule agonists of peroxisome proliferator-activated receptor delta signaling (AID 588534)
# Peroxisome proliferator-activated receptor delta (Homo sapiens), sequence (Q03181 whole entry, looked up): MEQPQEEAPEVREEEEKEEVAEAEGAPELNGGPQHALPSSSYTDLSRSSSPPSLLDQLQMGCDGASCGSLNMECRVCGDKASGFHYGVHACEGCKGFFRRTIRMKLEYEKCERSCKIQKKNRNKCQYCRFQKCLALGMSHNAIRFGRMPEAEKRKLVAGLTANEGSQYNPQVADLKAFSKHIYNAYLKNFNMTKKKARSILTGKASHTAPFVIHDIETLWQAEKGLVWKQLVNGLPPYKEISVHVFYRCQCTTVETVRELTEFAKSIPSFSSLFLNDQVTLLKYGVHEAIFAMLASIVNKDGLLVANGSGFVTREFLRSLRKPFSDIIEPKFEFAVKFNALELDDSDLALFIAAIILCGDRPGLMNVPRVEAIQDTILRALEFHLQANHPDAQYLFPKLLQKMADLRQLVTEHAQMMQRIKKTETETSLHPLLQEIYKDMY
# Procedure, shortened: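 Titration series tested in agonist mode on beta-lactamase reporter cells; 18 hrs at 37 C after a 5 hr pre-incubation. Readout: CCF4 fluorescence, 2 hrs RT. Hill equation gives EC50 and maximal response.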
# [4] = target: Peroxisome proliferator-activated receptor gamma (Homo sapiens) (UniProt P37231); experiment: qHTS assay for small molecule agonists of peroxisome proliferator-activated receptor gamma signaling (AID 588536; active = well fitted curve in the direction sought with a large enough effect in the signal ratio, with a control signal flat, not every such curve was filed as active; the % refers to the signal ratio)
# Peroxisome proliferator-activated receptor gamma (Homo sapiens), sequence (P37231 whole entry, looked up): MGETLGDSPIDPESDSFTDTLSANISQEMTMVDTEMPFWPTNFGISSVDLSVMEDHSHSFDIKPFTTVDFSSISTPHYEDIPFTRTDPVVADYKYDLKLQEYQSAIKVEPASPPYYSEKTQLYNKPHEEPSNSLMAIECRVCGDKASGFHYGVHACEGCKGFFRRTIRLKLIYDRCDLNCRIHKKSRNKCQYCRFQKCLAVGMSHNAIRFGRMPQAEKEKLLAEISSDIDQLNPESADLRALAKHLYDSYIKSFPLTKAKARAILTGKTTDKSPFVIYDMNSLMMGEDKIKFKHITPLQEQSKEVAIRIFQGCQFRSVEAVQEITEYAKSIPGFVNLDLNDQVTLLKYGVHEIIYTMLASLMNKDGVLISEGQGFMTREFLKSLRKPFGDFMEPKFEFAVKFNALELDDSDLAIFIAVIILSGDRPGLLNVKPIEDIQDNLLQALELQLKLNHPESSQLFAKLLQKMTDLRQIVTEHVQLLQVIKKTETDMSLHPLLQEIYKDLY
# Procedure, shortened: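 Cells were plated and held 6–6.5 h at 37 C, then compounds were added as a titration series. After a further 16 h, CCF4 dye was loaded for 2 h at room temperature and emission at 460/530 nm recorded.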
# [5] = qHTS assay for small molecule agonists of the antioxidant response element (ARE) signaling pathway (AID 651741; active = well fitted activation curve with a large enough effect in the signal ratio; the % refers to the signal ratio; also: potency is read from the fitted curve at half-maximal effect)
# Procedure, shortened: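 HepG2 ARE-bla reporter cells, 2,000/well; 5 h settle at 37 C/5% CO2; compound pin transfer (23 nL, DMSO); 16 h at 37 C; LiveBLAzer B/G FRET substrate, 2 h RT; fluorescence intensity read.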
# [6] = qHTS assay for small molecule agonists of the antioxidant response element (ARE) signaling pathway measured by Nrf2-dependant transcriptional activity (AID 720636; active = well fitted curve in the direction sought with a large enough effect in the repeat runs; an effect the other way counts as inactive or inconclusive)
# Procedure, shortened: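 Quantitative HTS format in HepG2 cells stably expressing an ARE-luciferase reporter; 16 hr compound treatment at 37 C, luciferase signal detected with ONE-Glo.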
# [7] = qHTS Assay for Identifying Gametocytocidal Compounds (AID 743244; active = well fitted curve in the direction sought with a large enough effect; an effect the other way counts as inactive or inconclusive; also: potency is read from the fitted curve at half-maximal effect); settings: P. falciparum 3D7 stage III-V gametocytes, alamarBlue, 72 h
# Procedure, shortened: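 P. falciparum 3D7 stage III–V gametocytes (20,000 cells/well) were exposed to compounds for 72 h at 37 °C, 5% CO2. AlamarBlue was then added for 24 h; decreased resorufin fluorescence (Ex 525/Em 598 nm) indicated loss of viability.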
# [8] = Confirmatory qHTS for VERO E6 Cytotoxicity Assay: Counterscreen for SARS-CoV-2 CPE Assay (AID 1508605); also: series mostly up to about 20 µM; nearly all actives have a fitted effect of over 60% in size
smiles,measurement,setting,value
C[C@H]1O[C@@H](O[C@H]2[C@@H](O)C[C@H](O[C@H]3[C@@H](O)C[C@H](O[C@H]4CC[C@@]5(C)[C@H](CC[C@@H]6[C@@H]5C[C@@H](O)[C@]5(C)[C@@H](C7=CC(=O)OC7)CC[C@]65O)C4)O[C@@H]3C)O[C@@H]2C)C[C@H](O)[C@@H]1O,Potency,[1],1000 nM (active)
same,activation,[2],-4.19%
COc1cc(CNC(=O)CCCC/C=C/C(C)C)ccc1O,activation,[2],-2.84% and 4.77%
same,outcome,[3],inactive
same,outcome,[4],inactive
same,Potency,[5],42200 nM (active)
same,outcome,[6],inactive
CO[C@H](C(=O)[C@@H](O)[C@@H](C)O)C1Cc2cc3cc(O[C@H]4C[C@@H](O[C@H]5C[C@@H](O)[C@H](O)[C@@H](C)O5)[C@@H](O)[C@@H](C)O4)c(C)c(O)c3c(O)c2C(=O)[C@H]1O[C@H]1C[C@@H](O[C@H]2C[C@@H](O[C@H]3C[C@](C)(O)[C@H](O)[C@@H](C)O3)[C@H](O)[C@@H](C)O2)[C@H](O)[C@@H](C)O1 (stereo not given in full),Potency,[7],833 nM (active)
OCCOc1ccc(/C(=C(/CCCl)c2ccccc2)c2ccccc2)cc1,Potency,[8],inactive
"CCCCCOc1ccc(-c2ccc(-c3ccc(C(=O)NC4CC(O)C(O)NC(=O)C5C(O)C(C)CN5C(=O)C(C(C)O)NC(=O)C(C(O)C(O)c5ccc(O)cc5)NC(=O)C5CC(O)CN5C(=O)C(C(C)O)NC4=O)cc3)cc2)cc1 (stereo not drawn) ({pTerphenylCO(4''-OnC5H11)}-[ξOrn(4,5-diOH)]T[Hyp][ξhTyr(βξ-OH,γξ-OH)]T[ξPro(3ξ-OH,4ξ-Me)]; lactam 1-C; configuration not given here)",Potency,[8],inactive
